Data as given in the supplement of paper PMC13380429.

Tested on: Vero E6 infected with SARS-CoV-2
Assay: inhibition of SARS-CoV-2 cytopathic effect; higher = more antiviral protection, active = above 15
Conditions: 48 h

Measured: inhibition of SARS-CoV-2 cytopathic effect

CNCCC=C1c2ccccc2CCc2ccccc21 [nortriptyline]
inactive: 1 nM 1.29% | 8.33 nM -0.85% | 100 nM 0.56% | 833.33 nM 1.26% | 10000 nM -4.8%

COc1ccc(NS(=O)(=O)c2ccc(N)cc2)nn1 [sulfamethoxypyridazine]
inactive: 1 nM 3.44% | 8.33 nM 2.28% | 100 nM 2.29% | 833.33 nM 3.71% | 10000 nM 2.16%

CC(O)c1cc(C(=O)N[C@@H](C)Cn2ccc(-c3ccc(C#N)c(Cl)c3)n2)n[nH]1 (stereo not given in full)
inactive: 1 nM 1.69% | 8.33 nM 0.5% | 100 nM 0.89% | 833.33 nM -0.69% | 10000 nM 0.64%

COCCOc1ccc2c(c1)ncn2-c1ccc2cccc(N3CCC(N)CC3)c2n1
inactive: 1 nM -0.92% | 8.33 nM 2.04% | 100 nM 0.64% | 833.33 nM 1.12% | 10000 nM -2.22%

COC1(C[S@@+]([O-])c2ccccc2)CCN(CCc2c[nH]c3ccc(F)cc23)CC1
inactive: 1 nM 1.49% | 8.33 nM 4.84% | 100 nM 3.16% | 833.33 nM 1.05% | 10000 nM -2.13%

COc1ccc(Cl)cc1[C@]1(F)C(=O)Nc2cc(C(F)(F)F)ccc21 [flindokalner]
inactive: 1 nM 2.54% | 8.33 nM 0% | 100 nM -1.3% | 833.33 nM 1.03% | 10000 nM -0.62%

CCC(CC)(CC(=O)Nc1cccc(/C=C/c2nc(C3CCC3)cs2)c1)C(=O)O [cinalukast]
inactive: 1 nM -1.61% | 8.33 nM 0.18% | 100 nM 0.24% | 833.33 nM 0.4% | 10000 nM 1.8%

c1ccc(Cn2c(-c3ccc(OC[C@H](C4CCNCC4)n4c(-c5ccccc5)nc5ccccc54)cc3)nc3ccccc32)cc1 [deltarasin]
inactive: 1 nM -4.79% | 8.33 nM -0.65% | 100 nM -1.55% | 833.33 nM -1.93% | 10000 nM -33.6%

CC(=O)Nc1cccc(-n2c(=O)n(C3CC3)c(=O)c3c(Nc4ccc(I)cc4F)n(C)c(=O)c(C)c32)c1 [trametinib]
inactive: 1 nM -1.42% | 8.33 nM -7.51% | 100 nM -14.6% | 833.33 nM -16.9% | 10000 nM -17.4%

CC(C)(C)c1ccc(-c2nc3c(N4CCN(Cc5ccc6nccnc6c5)CC4)cccc3[nH]2)cc1
inactive: 1 nM 1.45% | 8.33 nM 1.91% | 100 nM 1.44% | 833.33 nM -0.5% | 10000 nM 4.93%

N#CCC(=O)NN [cyacetacide]
inactive: 1 nM -3.1% | 8.33 nM 1.89% | 100 nM 6.23% | 833.33 nM 6.6% | 10000 nM 7.12%

C[C@]12CCC(=O)C=C1CC[C@@H]1[C@@H]2[C@@H](O)C[C@@]2(C)[C@H]1CC[C@]2(O)C(=O)COP(=O)(O)O [hydrocortisone-phosphate]
inactive: 1 nM 1.12% | 8.33 nM 3.34% | 100 nM 2.4% | 833.33 nM 2.84% | 10000 nM 1.11%

NC/C(=C/F)CCc1ccc(F)cc1 [mofegiline]
inactive: 1 nM 3.65% | 8.33 nM 2.09% | 100 nM 1.29% | 833.33 nM -1.58% | 10000 nM -3.87%

COc1ccccc1N1CCN(CCCNc2cc(=O)n(C)c(=O)n2C)CC1 [urapidil]
inactive: 1 nM 0.14% | 8.33 nM -1.36% | 100 nM -0.45% | 833.33 nM 2.04% | 10000 nM -0.1%

CN(C/C=C/C#CC(C)(C)C)Cc1cccc2ccccc12 [terbinafine]
inactive: 1 nM 5.77% | 8.33 nM 2.3% | 100 nM 8.59% | 833.33 nM 6.27% | 10000 nM 8.15%

COc1cc(OC)c(C(=O)CCCN2CCCC2)c(OC)c1 [buflomedil]
inactive: 1 nM 1.62% | 8.33 nM 0.64% | 100 nM 4.02% | 833.33 nM 3.26% | 10000 nM 1.28%

O=C(CN1C(=O)C2(CCCC2)NC[C@H]1c1cc(F)cc(F)c1)Nc1ccc2c(c1)C[C@@]1(C2)C(=O)Nc2ncccc21
inactive: 1 nM -6.85% | 8.33 nM -7.92% | 100 nM -8.42% | 833.33 nM -6.83% | 10000 nM -2.55%

CC(O)(C(=O)Nc1ccc(S(=O)(=O)c2ccccc2)cc1)C(F)(F)F (stereo not given)
inactive: 1 nM 1.63% | 8.33 nM 1.61% | 100 nM 2.14% | 833.33 nM -0.08% | 10000 nM 14.1%
